# Measurements from PubChem BioAssay (NCI).
# The panel holds about 83,000 compounds, 20% with a hit somewhere; the sample as a whole holds those more often.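 The test compound was applied at a single concentration to cells in 96-well plates for 48 hours, and percent growth was recorded.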 The source made the active and inactive calls. The calls were made as follows: active = growth percent below 10; inactive = the rest.
# Test system: KM12 colon
# Assay: NCI-60 one-dose screen, 48 h (100 = growth as untreated, 0 = no growth, -100 = all killed)
# Conditions: 10 µM unless noted
row,SMILES,growth
1,O=c1oc2ccc(Cl)cc2c(=O)n1-c1ccc(Cl)cc1F,-9.11% (active)
2,O=C(CCc1nnc2sc(Cc3ccccc3Cl)nn12)c1nc2ncccc2[nH]1,97.1% (inactive)
3,O=c1oc2ccc(I)cc2c(=O)n1-c1ccc(I)cc1F,-10.7% (active)
4,O=C(NCc1ccccc1)C1CN(c2ccc(Cl)cc2)N(c2ccc(Cl)cc2)C1=O (centres undefined),59.8% (inactive)
5,O=c1oc2ccc(-c3ccc(F)cc3F)cc2c(=O)n1-c1cccc(C(F)(F)F)c1,3.37% (active)
6,Nc1nc(-c2cnccn2)nn1-c1nc2ccccc2s1,101% (inactive)
7,O=C(c1ccccc1)N(C(=S)NCCc1ccc(Cl)cc1)c1ccc(Cl)cc1,26.8% (inactive)
8,O=C(COc1cc(O)c2c(=O)cc(-c3ccccc3)oc2c1)Nc1ccccc1,86.5% (inactive)
9,O=C(Nc1ccc(I)cc1F)c1cc(Cl)ccc1O,-10.9% (active)
10,O=c1oc2ccc(F)cc2c(=O)n1-c1ccc(I)cc1F,-0.975% (active)
11,O=C(Nc1ccc(I)cc1F)c1cc(Br)ccc1O,-7% (active)
12,CSc1nc2c(c(=O)[nH]1)N=C1c3ccccc3C(=O)C1C(c1ccc(F)cc1)N2 (centres undefined),41.7% (inactive)
13,O=C(Nc1ccc(F)cc1F)c1cc(I)ccc1O,6.2% (active)
14,O=C(Nc1ccc(Br)cc1F)c1cc(Cl)ccc1O,-30.9% (active)
15,Cn1nc(C(C)(C)C)cc1NC(=O)Cc1ccc(/C=C2\C(=O)Nc3ccccc32)cc1,21.7% (inactive)
16,CN(CCc1ccccc1)C(=S)N(C(=O)c1ccc([N+](=O)[O-])cc1)c1ccc(Cl)cc1,49.6% (inactive)
17,O=C(c1ccccc1)N(C(=S)NCCc1ccc(Cl)cc1)c1ccccc1,52.3% (inactive)
18,O=C(Nc1ccc(F)cc1F)c1cc(Br)ccc1O,-0.56% (active)
19,CC[C@]1(O)C[C@@H]2CN(CCc3c([nH]c4ccccc34)[C@@](C(=O)OC)(c3cc4c(cc3OC)N(C)[C@H]3[C@@](O)(C(=O)OC)[C@H](OC(=O)CCCBr)[C@]5(CC)C=CCN6CC[C@]43[C@@H]65)C2)C1,7.23% (active)
20,O=c1oc2ccc(Cl)cc2c(=O)n1-c1ccc(F)cc1F,5.64% (active)

row,SMILES,growth
1,Fc1cccc(COc2ccc(Nc3ncnc4onc(-c5ccccc5)c34)cc2)c1,9.57% (active)
2,O=C(Nc1ccc(F)cc1F)c1cc(Cl)ccc1O,5.33% (active)
3,O=C(CCc1nnc2sc(-c3ccc(Cl)cc3Cl)nn12)c1nc2ncccc2[nH]1,-52.2% (active)
4,COc1ccc(C2=C(c3cccc(OC)c3)C(=O)c3ccc(C)nc3C2=O)cc1,28.6% (inactive)
5,COc1cc(/C=C2\Oc3cc(OCCCN4CCCC4)ccc3C2=O)cc(OC)c1,26.3% (inactive)
6,Nc1ccn(C2O[C@H](CO)[C@@H](O)[C@H]2O)c(=O)n1 (some centres undefined),72.1% (inactive)
7,COc1cc2nc(-c3cnc(N(C)C)nc3)nc(NC3CCN(Cc4ccccc4)CC3)c2cc1OC,-60.9% (active)
8,O=c1oc2ccc(I)cc2c(=O)n1-c1ccc(F)cc1F,3.81% (active)
9,C1=CC2(C=C1)OC21CCC2(C=CC3(C2)OC3C2CCCCC2)CC1 (centres undefined),105% (inactive)
10,COc1ccc2[nH]c(O)c(N=NC(=O)c3oc4ccccc4c3C)c2c1,43.8% (inactive)
11,CCOc1ccc(-c2nonc2NC(=O)c2cccc(C)c2)cc1OCC,62.6% (inactive)
12,Cc1cccc2c(=O)c3c(sc12)c(NCCN)nc1ccccc13,-90.5% (active)
13,COc1ccc(Cn2c(Br)c3c(c2Br)-c2nc(NC(=O)c4ccc(OC)cc4)sc2CC3)cc1,79.9% (inactive)
14,O=C(Nc1ccc(Br)cc1F)c1cc(I)ccc1O,6.15% (active)
15,Cc1ccc2[nH]c(=O)cc(-n3nncc3Cn3c4ccccc4c4ccccc43)c2c1,103% (inactive)
16,COc1ccc(-c2cn[nH]c2-c2ccc(OC)c(O)c2)cc1,44.8% (inactive)
17,O=C(CCc1nnc2sc(COc3ccccc3)nn12)c1nc2ncccc2[nH]1,99.8% (inactive)
18,CCOC(=O)c1c2c(c(C)n1Cc1ccc(OC)cc1)-c1oncc1CC2,87.9% (inactive)
19,Cc1nc(Nc2ccccn2)sc1C(=O)/C=C/c1ccc(Cl)cc1,8.26% (active)
